Laboratory results published in PubChem BioAssay AID1159580 (chemical genetic matrix, 2015).
Where “and” joins values, the source holds several entries; their conditions need not be identical. Equal values may be shown once. About 2,000 (36%) of roughly 5,500 compounds were called active. Not shown: some 18% with an inconclusive outcome. Cut-off read from the data, not from the text of the source: active = normalized growth mostly below about 0.91 (no sharp cut-off); inconclusive = no clear call, values can overlap the other calls; inactive = mostly above about 0.92. The list shows a part of the results.

Assay: chemical genetic growth profiling, strain panel (AID 1159580);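 note: tested at 20 µM; growth read once vehicle control cultures reached saturation at 30 °C; 1 = growth at the plate median or of vehicle wells; lower values mean less growth of the strain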
Conditions: S. cerevisiae deletion strains, growth OD
[1] = locus YMR307W, strain GAS1, active compounds read low
[2] = locus YPL055C, strain LGE1, active compounds read low

Measured: normalized growth

CC(N)Cc1c[nH]c2ccc(O)cc12 (centres undefined)
inactive: locus YAL013W, strain DEP1, active compounds read low 1.02 | locus YAL040C, strain CLN3, active compounds read low 1 | locus YCL061C, strain MRC1 (second series), active compounds read low 1 | locus YDR363W, strain ESC2, active compounds read low 1.03 | locus YER002W, strain NOP16, active compounds read low 1 | [1] 1 | locus YNL153C, strain GIM3, active compounds read low 1.01 | locus YNL175C, strain NOP13, active compounds read low 1.01 | locus YNL197C, strain WHI3, active compounds read low 1.04 | locus YNL224C, strain SQS1, active compounds read low 1.02 | locus YOR083W, strain WHI5 (second series), active compounds read low 1.01 | [2] 1.01

CC[C@@H](CO)NCCN[C@@H](CC)CO
inactive: locus YAL021C, strain ccr4, active compounds read low 1.01 | locus YAL026C, strain drs2, active compounds read low 1 | locus YAL030W, strain snc1, active compounds read low 1.01 | locus YBL061C, strain skt5, active compounds read low 1.02 | locus YBR009C, strain hhf1, active compounds read low 1 | locus YBR021W, strain FUR4, active compounds read low 1.02 | locus YBR023C, strain chs3, active compounds read low 1.04 | locus YBR171W, strain sec66, active compounds read low 1.02 | locus YBR229C, strain ROT2, active compounds read low 1.01 | locus YBR231C, strain swc5, active compounds read low 0.968 | locus YBR279W, strain paf1, active compounds read low 1.02 | locus YCL011C, strain gbp2, active compounds read low 1.03 | locus YCL016C, strain dcc1, active compounds read low 1.04 | locus YCL029C, strain bik1, active compounds read low 1 | locus YCL061C, strain MRC1, active compounds read low 1.03 | locus YCL069W, strain vba3, active compounds read low 1 | locus YCR088W, strain abp1, active compounds read low 1.01 | locus YDL005C, strain med2, active compounds read low 1 | locus YDL035C, strain GPR1, active compounds read low 1.02 | locus YDL040C, strain nat1, active compounds read low 1 | locus YDL074C, strain BRE1, active compounds read low 1.04 | locus YDL101C, strain DUN1, active compounds read low 1.02 | locus YDL134C, strain PPH21, active compounds read low 1.02 | locus YDL185W, strain tfp1, active compounds read low 1 | locus YDL192W, strain arf1, active compounds read low 1 | locus YDR001C, strain nth1, active compounds read low 1.01 | locus YDR069C, strain doa4, active compounds read low 0.996 | locus YDR101C, strain arx1, active compounds read low 0.987 | locus YDR137W, strain rgp1, active compounds read low 1.01 | locus YDR150W, strain NUM1, active compounds read low 1 | locus YDR159W, strain sac3, active compounds read low 0.959 | locus YDR162C, strain NBP2, active compounds read low 1.01 | locus YDR195W, strain ref2 0.964 | locus YDR297W, strain sur2, active compounds read low 1.02 | locus YDR318W, strain mcm21, active compounds read low 1.01 | locus YDR334W, strain swr1, active compounds read low 1.01 | locus YDR335W, strain msn5, active compounds read low 1.01 | locus YDR388W, active compounds read low 1 | locus YDR392W, strain spt3, active compounds read low 0.985 | locus YDR502C, strain sam2, active compounds read low 1.03 | locus YEL003W, strain gim4, active compounds read low 0.999 | locus YEL037C, strain rad23, active compounds read low 1.01 | locus YEL061C, strain CIN8 (second series), active compounds read low 1.01 | locus YEL061C, strain CIN8, active compounds read low 1.01 | locus YER015W, strain faa2, active compounds read low 1.01 | locus YER016W, strain bim1, active compounds read low 0.985 | locus YER110C, active compounds read low 1.01 | locus YER111C, strain swi4, active compounds read low 1.01 | locus YER155C, strain BEM2 (second series), active compounds read low 0.999 | locus YER155C, strain BEM2, active compounds read low 1.01 | locus YER167W, strain BCK2, active compounds read low 1.01 | locus YFR010W, strain ubp6, active compounds read low 1 | locus YGL078C, strain dbp3, active compounds read low 1 | locus YGL086W, strain mad1, active compounds read low 0.988 | locus YGL167C, strain pmr1, active compounds read low 1.01 | locus YGL173C, strain kem1, active compounds read low 1.01 | locus YGL227W, strain vid30, active compounds read low 1.02 | locus YGL240W, strain doc1, active compounds read low 0.995 | locus YGL248W, strain PDE1, active compounds read low 1.02 | locus YGL253W, strain hxk2, active compounds read low 0.999 | locus YGR078C, strain PAC10, active compounds read low 1.01 | locus YGR135W, strain pre9, active compounds read low 1.04 | locus YGR229C, strain SMI1, active compounds read low 1.02 | locus YGR252W, strain gcn5, active compounds read low 1.04 | locus YHR013C, strain ard1, active compounds read low 1.04 | locus YHR027C, strain rpn1, active compounds read low 1 | locus YHR030C, strain SLT2, active compounds read low 1 and 1.04 | locus YHR079C, strain IRE1 (second series), active compounds read low 0.987 | locus YHR079C, strain IRE1, active compounds read low 1.04 | locus YHR094C, strain hxt1, active compounds read low 1.01 | locus YHR129C, strain ARP1, active compounds read low 1.02 | locus YHR142W, strain chs7, active compounds read low 1.02 | locus YHR200W, strain rpn10, active compounds read low 1 | locus YIL066C, strain RNR3, active compounds read low 1.01 | locus YIL073C, strain SPO22, active compounds read low 1.02 | locus YIL125W, strain kgd1, active compounds read low 1 | locus YIR030C, strain dcg1, active compounds read low 1 | locus YJL092W, strain hpr5, active compounds read low 1.02 | locus YJL095W, strain BCK1 (second series), active compounds read low 1.02 | locus YJL095W, strain BCK1, active compounds read low 1.03 and 1.02 | locus YJL115W, strain asf1, active compounds read low 1.01 | locus YJL129C, strain trk1, active compounds read low 1.02 | locus YJL134W, strain LCB3, active compounds read low 1.02 | locus YJL154C, strain vps35, active compounds read low 1 | locus YJL164C, strain tpk1, active compounds read low 1.02 | locus YJL166W, strain qcr8, active compounds read low 1.05 | locus YJL168C, strain set2, active compounds read low 1.03 | locus YJL187C, strain SWE1 (second series), active compounds read low 1.01 | locus YJL187C, strain SWE1, active compounds read low 1 | locus YJR043C, strain POL32, active compounds read low 1.01 | locus YJR066W, strain TOR1, active compounds read low 0.909 | locus YKL009W, strain mrt4, active compounds read low 0.996 | locus YKL068W, active compounds read low 0.994 | locus YKL085W, strain MDH1 (second series), active compounds read low 1 | locus YKL085W, strain MDH1, active compounds read low 1 | locus YKL160W, strain elf1, active compounds read low 1.05 | locus YKR001C, strain vps1, active compounds read low 0.991 | locus YKR026C, strain gcn3, active compounds read low 1.01 | locus YKR091W, strain srl3, active compounds read low 1.01 | locus YLL001W, strain dnm1, active compounds read low 1.05 | locus YLL026W, active compounds read low 1.01 | locus YLL041C, strain sdh2, active compounds read low 1 | locus YLR027C, strain aat2, active compounds read low 0.992 | locus YLR039C, strain RIC1, active compounds read low 1.1 | locus YLR058C, strain SHM2, active compounds read low 1.02 | locus YLR102C, strain apc9, active compounds read low 1 | locus YLR113W, strain HOG1, active compounds read low 1.1 | locus YLR221C, strain rsa3, active compounds read low 1.05 | locus YLR258W, strain gsy2, active compounds read low 1.02 | locus YLR262C, strain YPT6 (second series), active compounds read low 1.03 | locus YLR262C, strain YPT6, active compounds read low 1.05 | locus YLR268W, strain sec22, active compounds read low 0.988 | locus YLR320W, strain mms22, active compounds read low 1.07 | locus YLR330W, strain CHS5, active compounds read low 1.01 | locus YLR342W, strain FKS1 (second series), active compounds read low 1.05 | locus YLR342W, strain FKS1, active compounds read low 1.02 | locus YLR357W, strain rsc2, active compounds read low 0.986 | locus YLR370C, strain arc18, active compounds read low 1.02 | locus YLR371W, strain rom2, active compounds read low 1.01 | locus YLR384C, strain iki3, active compounds read low 1.02 | locus YLR418C, strain cdc73, active compounds read low 1.01 | locus YML016C, strain PPZ1, active compounds read low 1.01 | locus YML032C, strain rad52, active compounds read low 1.01 | locus YML120C, strain ndi1, active compounds read low 1.03 | locus YML124C, strain tub3, active compounds read low 0.998 | locus YMR058W, strain fet3, active compounds read low 1.01 | locus YMR078C, strain ctf18, active compounds read low 1.01 | locus YMR125W, strain sto1, active compounds read low 1 | locus YMR129W, active compounds read low 1 | locus YMR205C, strain PFK2, active compounds read low 1.05 | locus YMR223W, strain ubp8, active compounds read low 1.02 | locus YMR231W, strain pep5, active compounds read low 1 | locus YMR263W, strain SAP30, active compounds read low 1.02 | [1] 1.01 | locus YNL067W, strain RPL9B, active compounds read low 1.01 | locus YNL071W, strain lat1, active compounds read low 1.02 | locus YNL183C, strain NPR1, active compounds read low 1 | locus YNL209W, strain ssb2, active compounds read low 1.02 | locus YNL233W, strain BNI4, active compounds read low 1.02 | locus YNL248C, strain rpa49, active compounds read low 0.996 | locus YNL250W, strain rad50, active compounds read low 0.992 | locus YNL271C, strain bni1, active compounds read low 0.995 | locus YNL298W, strain CLA4, active compounds read low 1.02 | locus YNL307C, strain MCK1, active compounds read low 1 | locus YNL322C, strain KRE1 (second series), active compounds read low 1.04 | locus YNL322C, strain KRE1, active compounds read low 1.01 | locus YNR049C, strain mso1, active compounds read low 1.02 | locus YNR052C, strain pop2, active compounds read low 1 | locus YOL006C, strain TOP1, active compounds read low 1.01 | locus YOL012C, strain htz1 0.915 | locus YOL147C, strain pex11, active compounds read low 0.997 | locus YOR001W, strain rrp6, active compounds read low 0.99 | locus YOR061W, strain CKA2, active compounds read low 1.01 | locus YOR069W, strain VPS5, active compounds read low 1.01 | locus YOR070C, strain gyp1, active compounds read low 1.01 | locus YOR080W, strain dia2, active compounds read low 1 | locus YOR083W, strain WHI5, active compounds read low 1.07 | locus YOR106W, strain vam3, active compounds read low 1.04 | locus YOR136W, strain idh2, active compounds read low 0.995 | locus YOR144C, strain elg1, active compounds read low 0.996 | locus YOR184W, strain ser1, active compounds read low 1.03 | locus YOR231W, strain MKK1, active compounds read low 1.07 | locus YOR265W, strain rbl2, active compounds read low 1.01 | locus YOR270C, strain vph1, active compounds read low 1.04 | locus YOR290C, strain snf2, active compounds read low 0.986 | locus YOR316C, strain cot1, active compounds read low 1 | locus YPL051W, strain arl3, active compounds read low 1 | [2] 1.03 | locus YPL078C, strain atp4, active compounds read low 1.02 | locus YPL106C, strain sse1, active compounds read low 1.03 | locus YPL240C, strain hsp82, active compounds read low 1.02 | locus YPL256C, strain CLN2, active compounds read low 1.03 | locus YPR119W, strain clb2, active compounds read low 1 | locus YPR141C, strain kar3, active compounds read low 1.01 | locus YPR163C, strain tif3, active compounds read low 0.989 | locus YPR167C, strain met16, active compounds read low 1 | strain wtn01, active compounds read low 1
